The results in this text go back to PubChem BioAssay (NCATS).

Several values for one entry are separate records, joined by “and”; a condition that tells them apart may be missing. Identical values can stand only once. Inconclusive results are not listed. Values without a mark were called inactive. Activity calls are given as the source filed them. Unless noted, calls follow the shape of the dose curve; as a rule, active = well fitted curve in the direction sought with a large enough effect; inconclusive = small, poorly fitted or top-dose-only effect, or another doubt; inactive = no such curve, though single readings can be large; an effect the other way counts as inactive or inconclusive.

For assay [1], the target named is Calcium and integrin-binding protein 1 (Homo sapiens) (UniProt Q99828). The assay is described as follows: Primary qHTS for Identification of Calcium Integrin Binding Protein 1 (CIB1) Competitor (AID 1508620).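 Also: GST tagged CIB1 binding a fluorescein labelled alphaIIb integrin peptide tracer; top concentration of the series differs between compounds; % is scaled to controls: 0 for no effect and ±100 for the full control effect.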 In outline:
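Fluorescence polarization competition: CIB1-GST (1 uM final) preincubated with compound 15 min at room temperature, then FITC-labeled alphaIIb peptide (100 nM final) added for another 15 min. Polarization read at Ex 480/Em 540.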
For orientation: In qHTS, concentration-response curves come from the screen itself.

Assay [2] can be described thus: Primary qHTS for small molecule stabilizers of the endoplasmic reticulum resident proteome: Secreted ER Calcium Modulated Protein (SERCaMP) assay (AID 1508630). Also: potency is read from the fitted curve at half-maximal effect. As to activity change, negative = inhibition: % is scaled to controls: 0 for no effect and ±100 for the full control effect. The procedure, abridged: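 GLuc-SERCaMP-expressing SH-SY5Y cells, pretreated 16 h with compound, are challenged with thapsigargin to empty ER calcium stores; after 4 h, coelenterazine is added directly to the medium and luminescence is imaged.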

A short description of assay [3]: A High-Content qHTS Against Drug Library for the Identification of Small Molecules that Inhibit DYT1 Early Onset Primary Dystonia-Associated Cell Pathology (AID 1645839; calls by dose curve; also: potency is read from the fitted curve at half-maximal effect; as to % pathology change, negative = correction: series mostly up to about 46 µM). In outline:
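Readout: %pathology, the punctate EGFP-TorsinA distribution from imaging, as the primary channel and cell count as the toxicity counterscreen. HEK293 Flp-In cells expressing delE TorsinA were induced with tetracycline and treated with compound for 48 h.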

Assay [4] addresses Cytochrome P450 2D6 (Homo sapiens) (UniProt P10635). The assay can be described thus: Cytochrome P450 family 2 subfamily D member 6 (CYP2D6) small molecule antagonists: luciferase biochemical (cell-free) qHTS assay (AID 1645840; active = well fitted curve in the direction sought with a large enough effect in the repeat runs; an effect the other way counts as inactive or inconclusive; also: nearly all actives have a fitted effect of over 55% in size; also: potency is read from the fitted curve at half-maximal effect; as to activity change, negative = inhibition: series mostly up to about 57 µM; % is scaled to controls: 0 for no effect and ±100 for the full control effect). The procedure, abridged: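 P450-Glo luminescent screen: recombinant CYP2D6 enzyme–proluciferin substrate mix preincubated with compound 10 min at room temperature, then NADPH regeneration added for 1 h at room temperature. Detection reagent added for 20 min; luciferin light read as relative luminescence units.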

Assay [5] concerns the target Cytochrome P450 2C9 (Homo sapiens) (UniProt P11712). The assay is described as follows: Cytochrome P450 family 2 subfamily C member 9 (CYP2C9) small molecule antagonists: luciferase biochemical (cell-free) qHTS assay (AID 1645842; active = well fitted curve in the direction sought with a large enough effect in the repeat runs; an effect the other way counts as inactive or inconclusive; also: nearly all actives have a fitted effect of over 55% in size; also: potency is read from the fitted curve at half-maximal effect; as to activity change, negative = inhibition: series mostly up to about 57 µM; % is scaled to controls: 0 for no effect and ±100 for the full control effect). In outline: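 Luminescence, after 20 min with luciferin detection reagent, reflected CYP2C9 turnover during a 1 h NADPH-driven reaction at 37C. Enzyme-substrate mix contained 0.4% bovine serum albumin and was preincubated with compound 10 min at room temperature.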

Sequence of Cytochrome P450 2D6 (Homo sapiens) (P10635 whole entry, looked up): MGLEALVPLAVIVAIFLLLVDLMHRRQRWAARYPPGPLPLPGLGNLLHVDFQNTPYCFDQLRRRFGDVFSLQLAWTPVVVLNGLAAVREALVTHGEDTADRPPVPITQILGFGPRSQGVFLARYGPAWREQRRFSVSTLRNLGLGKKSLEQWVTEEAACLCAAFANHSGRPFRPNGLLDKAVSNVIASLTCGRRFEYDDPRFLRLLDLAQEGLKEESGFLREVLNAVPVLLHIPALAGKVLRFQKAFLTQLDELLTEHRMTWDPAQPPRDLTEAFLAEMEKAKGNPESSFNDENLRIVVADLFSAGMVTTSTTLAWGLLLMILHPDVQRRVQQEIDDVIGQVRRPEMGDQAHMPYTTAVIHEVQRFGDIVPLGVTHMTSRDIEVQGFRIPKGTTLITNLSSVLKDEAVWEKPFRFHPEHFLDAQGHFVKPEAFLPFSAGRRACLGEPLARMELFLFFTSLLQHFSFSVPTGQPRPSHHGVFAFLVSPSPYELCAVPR
Sequence of Cytochrome P450 2C9 (Homo sapiens) (P11712 whole entry, looked up): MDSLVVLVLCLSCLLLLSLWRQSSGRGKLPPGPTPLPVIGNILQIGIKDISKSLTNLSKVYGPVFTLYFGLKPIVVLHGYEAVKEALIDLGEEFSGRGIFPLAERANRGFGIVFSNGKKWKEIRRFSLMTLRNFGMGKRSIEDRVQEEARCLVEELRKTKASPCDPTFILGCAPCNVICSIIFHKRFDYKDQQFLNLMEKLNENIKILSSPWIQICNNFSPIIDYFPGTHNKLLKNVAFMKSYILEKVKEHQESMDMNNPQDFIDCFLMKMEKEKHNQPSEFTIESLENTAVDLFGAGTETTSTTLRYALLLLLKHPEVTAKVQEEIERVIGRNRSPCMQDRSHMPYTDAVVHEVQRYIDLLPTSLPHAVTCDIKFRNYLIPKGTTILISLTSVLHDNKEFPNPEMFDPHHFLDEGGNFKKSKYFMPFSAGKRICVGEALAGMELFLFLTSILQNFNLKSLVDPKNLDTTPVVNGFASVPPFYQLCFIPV
Sequence of Calcium and integrin-binding protein 1 (Homo sapiens) (Q99828 whole entry, looked up): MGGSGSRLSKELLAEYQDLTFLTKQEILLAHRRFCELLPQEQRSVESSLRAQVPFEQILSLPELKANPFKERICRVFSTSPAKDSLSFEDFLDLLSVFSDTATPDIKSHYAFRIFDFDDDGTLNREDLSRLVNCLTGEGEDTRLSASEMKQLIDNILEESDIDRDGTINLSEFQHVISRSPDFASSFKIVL

In the case of `NC(N)=NN=C(/C=C/c1ccc([N+](=O)[O-])o1)/C=C/c1ccc([N+](=O)[O-])o1`, the Potency result in assay [1] and in assay [2] was “inactive” in each case. The results for the Potency in assay [3], in assay [4] and in assay [5] were 1 µM (active), 2.75 µM (active) and 15.5 µM (active), respectively.
Take `COP(=O)(OC)OC(c1ccc(Cl)cc1)P(=O)(OC)OC` (stereo not given): the Potency result in assay [1], in assay [2], in assay [3], in assay [4] and in assay [5] was “inactive” in each case.
As to `CCOCCn1c(N2CCCN(C)CC2)nc2ccccc21`, the Potency entry in assay [1], in assay [2], in assay [3] and in assay [5] was “inactive” in each case. Further, the Potency in assay [4] is 6.92 µM (active).
Regarding `CCOC(=O)c1c(N)sc2c1CCN(Cc1ccccc1)C2`, the Potency entry in assay [1], in assay [2] and in assay [3] was “inactive” in each case. Further, the Potency in assay [4] was 0.0098 µM (active); in assay [5] it was 8.71 µM (active).
As for `Cc1cc(-c2ccccc2)nnc1NCCN1CCOCC1`, the Potency entry in assay [1], in assay [2], in assay [3] and in assay [5] was “inactive” throughout. In assay [4], the Potency was 4.9 µM (active).
Consider `N=C(N)N1CCc2ccccc2C1`, for which the activity change, negative = inhibition in assay [1] is -1.23% [at 12.4 µM]; in assay [2], -7.52% [at 3.88 µM]; in assay [4] it was 3.13% [at 4.83 µM]; in assay [5] it was 12.1% [at 4.83 µM]. Further, the % pathology change, negative = correction in assay [3] was 0.596% [at 4.63 µM].
Take `CCN(CC)CCNC(=O)COc1ccc(OC)cc1`: the Potency result in assay [1], in assay [2], in assay [3] and in assay [5] was “inactive” each time. Further, the Potency in assay [4] is 13.8 µM (active).
Regarding `O=C1C(O)=C(O)C(=O)C(O)=C1O`, the Potency result in assay [1], in assay [2], in assay [3], in assay [4] and in assay [5] was “inactive” throughout.
Regarding `COc1cc(C)nc(-n2nc(C)cc2OC)n1`, the Potency entry in assay [1], in assay [2], in assay [3], in assay [4] and in assay [5] was “inactive” each time.
Regarding `Cc1c[nH]c2ccccc12`, the Potency result in assay [1], in assay [2], in assay [3], in assay [4] and in assay [5] was “inactive” each time.
On to `CCC(C(=O)OCCOCCN(CC)CC)c1ccccc1` (stereo not given), for which the Potency entry in assay [1], in assay [2], in assay [3] and in assay [5] was “inactive” throughout. Further, in assay [4], the Potency is 11 µM (active).
Turning to `O=C(CCCN1CC=C(n2c(=O)[nH]c3ccccc32)CC1)c1ccc(F)cc1`, the Potency entry in assay [1], in assay [3] and in assay [5] was “inactive” each time. The Potency in assay [2] was 25.1 µM (active); in assay [4], 0.246 µM (active).
As to `COc1ccc(CCN(C)CCCN2CCc3cc(OC)c(OC)cc3CC2=O)cc1OC`, the Potency result in assay [1], in assay [2], in assay [3], in assay [4] and in assay [5] was “inactive” in each case.
Take `CN(C)CCC[C@@]1(c2ccc(F)cc2)OCc2cc(C#N)ccc21`: the Potency entry in assay [1], in assay [2], in assay [3] and in assay [5] was “inactive” in each case. In addition, in assay [4], the Potency is 13.8 µM (active) and 12 µM (active).
Consider `OCCOCCN1CCN(C2=Nc3ccccc3Sc3ccccc32)CC1`, for which the Potency entry in assay [1], in assay [2], in assay [3], in assay [4] and in assay [5] was “inactive” each time.
Consider `CC(C)(C)CC(C)(C)c1ccc(O)c(-n2nc3ccccc3n2)c1`, for which the Potency result in assay [1], in assay [2], in assay [3] and in assay [4] was “inactive” each time. The Potency in assay [5] was 10.7 µM (active) and 6.92 µM (active).
For the molecule `Cc1cc2c(OCC(CNC(C)(C)C)OC(=O)c3ccccc3)cccc2[nH]1` (stereo not given), the Potency entry in assay [1], in assay [2] and in assay [3] was “inactive” throughout. In addition, the results for the Potency in assay [4] and in assay [5] were 0.246 µM (active) and 3.47 µM (active), respectively.
Regarding `Cn1c(=O)c2[nH]c(Br)nc2n(C)c1=O`, the Potency entry in assay [1], in assay [2], in assay [3], in assay [4] and in assay [5] was “inactive” throughout.
For `CC(C)NCC(O)c1ccc2ccccc2c1` (stereo not given), the Potency result in assay [1], in assay [2], in assay [3] and in assay [5] was “inactive” in each case. In addition, the Potency in assay [4] is 3.47 µM (active).
Regarding `CN1CCN(c2c(F)cc3c(=O)c(C(=O)O)cn4c3c2SCC4)CC1`, the Potency result in assay [1], in assay [2], in assay [3], in assay [4] and in assay [5] was “inactive” throughout.
On to `CCC1Nc2cc(Cl)c(S(N)(=O)=O)cc2S(=O)(=O)N1` (stereo not given), for which the Potency result in assay [1], in assay [2], in assay [3], in assay [4] and in assay [5] was “inactive” each time.
With `CC(C)[C@@H]1CC[C@@H](C)CC1=O`, the Potency result in assay [1], in assay [2], in assay [3], in assay [4] and in assay [5] was “inactive” in each case.
Turning to `Cc1cccc(C)c1NC(=O)CN1CCCCCC1`, the Potency result in assay [1], in assay [2], in assay [3] and in assay [5] was “inactive” each time. Also, the Potency in assay [4] is 11 µM (active).
Turning to `C[N+]1(C)CCC(=C(c2ccccc2)c2ccccc2)CC1`, the Potency entry in assay [1], in assay [2], in assay [3] and in assay [5] was “inactive” in each case. Moreover, the Potency in assay [4] was 13.8 µM (active).
Regarding `COc1cc(C(=S)N2CCOCC2)ccc1O`, the Potency result in assay [1], in assay [2], in assay [3], in assay [4] and in assay [5] was “inactive” throughout.
In the case of `COc1cc(C(=O)NCc2ccc(OCCN(C)C)cc2)cc(OC)c1OC`, the Potency entry in assay [1], in assay [2], in assay [3], in assay [4] and in assay [5] was “inactive” in each case.
For `CCOC(=O)[C@H](CCc1ccccc1)N[C@@H](C)C(=O)N1[C@H](C(=O)O)C[C@@H]2CCC[C@@H]21`, the Potency result in assay [1], in assay [2], in assay [3], in assay [4] and in assay [5] was “inactive” each time.
For the molecule `CC(=O)NCCCCCC(=O)O`, the Potency entry in assay [1], in assay [2], in assay [3], in assay [4] and in assay [5] was “inactive” each time.
For the molecule `CCN1CCCC(OC(=O)C(c2ccccc2)c2ccccc2)C1` (stereo not given), the Potency result in assay [1], in assay [2], in assay [3] and in assay [5] was “inactive” each time. Further, the Potency in assay [4] is 1.38 µM (active).
